From PubChem BioAssay (Tox21)
Values joined by “and” are separate entries in the source; they are usually repeats but may differ in a detail not shown here. Identical values can stand only once. Results filed as inconclusive are left out. Some compounds were tested as several samples or in several runs, with calls that do not always agree. Active and inactive are the calls of the source. Unless noted, calls follow the shape of the dose curve; as a rule, active = well fitted curve in the direction sought with a large enough effect in the repeat runs; inconclusive = weak or mixed curves; inactive = no such curve, though single readings can be large; an effect the other way counts as inactive or inconclusive.

Legend:
[1] = qHTS assay to identify small molecule agonists of the vitamin D receptor (VDR) signaling pathway - cell viability counter screen (AID 743224); also: nearly all actives have a fitted effect of over 50% in size; also: potency is read from the fitted curve at half-maximal effect
Summary of the method: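 In parallel with the bla FRET readout, cytotoxicity toward VDR-bla cells after 16 h compound exposure was assessed by CellTiter-Glo, with luminescence recorded after a 30 min room-temperature incubation.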

[2] = qHTS assay to identify small molecule antagonists of the vitamin D receptor (VDR) signaling pathway - cell viability counter screen (AID 743225); also: nearly all actives have a fitted effect of over 50% in size
Summary of the method: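 Same-well multiplex: following 16 h treatment of HEK 293T cells carrying a UAS-driven beta-lactamase reporter with compound and agonist (3 nM final), and a 2 h FRET substrate step, CellTiter-Glo was added and luminescence read after 30 min.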

[3] = qHTS assay to identify small molecule agonists of the NFkB signaling pathway - cell viability counter screen (AID 1159515; calls by dose curve; also: nearly all actives have a fitted effect of over 55% in size)
Summary of the method: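 Plate 2,000 NFkB-bla ME-180 cells/well; incubate overnight. Add compounds, 5 hr at 37 C. Add FRET substrate, 1.5 hr RT. Add CellTiter-Glo, 30 min RT; read luminescence.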

[4] = qHTS assay to identify small molecule agonists of the endoplasmic reticulum stress response signaling pathway (AID 1159516; active = well fitted activation curve with a large enough effect in the signal ratio in the repeat runs, not every such curve was filed as active; the % refers to the signal ratio)
Summary of the method: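 Beta-lactamase expression from the ER stress response element in HeLa reporter cells is quantified with the LiveBLAzer B/G FRET substrate, read at 405 nm excitation after 2 hr at room temperature, following 5 hr compound treatment at 37 C.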

[5] = qHTS assay to identify small molecule agonists of the endoplasmic reticulum stress response signaling pathway - cell viability counter screen (AID 1159517; calls by dose curve; also: nearly all actives have a fitted effect of over 50% in size)
Summary of the method: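 After overnight attachment, ESRE-bla HeLa cells were treated with Tox21 library compounds for 5 hr. CellTiter-Glo luminescence, read 30 min post-addition at room temperature, reported viability.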

[6] = qHTS assay to identify small molecule antagonists of the retinoid-related orphan receptor gamma (ROR-gamma) signaling pathway - cell viability counter screen (AID 1159520); also: nearly all actives have a fitted effect of over 50% in size
Summary of the method: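 Cytotoxicity was read from cellular ATP (CellTiter-Glo luminescence) after 16 hr at 37 C with 1 uM doxycycline induction. The inducer was added 2 hr after compound transfer to Tet-on ROR gamma CHO cells.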

[7] = qHTS assay to identify small molecule agonists of the AP-1 signaling pathway - cell viability counter screen (AID 1159525; calls by dose curve; also: nearly all actives have a fitted effect of over 55% in size)
Summary of the method: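 Intracellular ATP by Cell Titer Glo luminescence (30 min, RT) in the same ME-180 AP-1-bla wells after the 5 h compound exposure at 37 °C. Normalised to tetra n-octyl ammonium bromide and DMSO controls.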

[8] = qHTS assay to identify small molecule agonists of the AP-1 signaling pathway (AID 1159526; calls by dose curve)
[9] = target: Retinoic acid receptor RXR-alpha (Homo sapiens) (UniProt P19793); assay: qHTS assay to identify small molecule agonists of the RXR signaling pathway (AID 1159527; calls by dose curve; also: nearly all actives have a fitted effect of over 35% in size)
Summary of the method: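 Compounds in DMSO were added to RXR-alpha-UAS-bla HEK 293T cells kept in 2% charcoal-stripped serum, and incubated 16 hr at 37 C with 5% CO2. Reporter signal came from a 2 hr B/G FRET substrate step.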

[10] = qHTS assay to identify small molecule agonists of the RXR signaling pathway - cell viability counter screen (AID 1159529); also: nearly all actives have a fitted effect of over 50% in size
Summary of the method: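 Counter screen: CellTiter-Glo luminescence. Cells: RXR-alpha-UAS-bla HEK 293T. Medium: 2% charcoal-stripped FBS. Treatment: 16 h, 37 C. Reagent incubation: 30 min, RT.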

[11] = qHTS assay to identify small molecule antagonists of the retinoid acid receptor (RAR) signaling pathway - cell viability counter screen (AID 1159551); also: nearly all actives have a fitted effect of over 35% in size
Summary of the method: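 Viability of C3RL4 cells is quantified from ATP by luminescence after 6 h treatment at 37 C with compounds and 1 uM retinol.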

[12] = qHTS assay to identify small molecule antagonists of the retinoic acid receptor (RAR) signaling pathway (AID 1159552; also: nearly all actives have a fitted effect of over 50% in size; also: potency is read from the fitted curve at half-maximal effect)
Summary of the method: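 Antagonism of retinol-induced RARE reporter activity was measured in C3RL4 cells. Exposure to compounds and 1 uM final retinol lasted 6 hr at 37 C, with luminescence as endpoint.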

[13] = qHTS assay to identify small molecule agonists of the retinoic acid receptor (RAR) signaling pathway (AID 1159553); settings: C3RL4 RARE luciferase reporter, agonist, 6 h; activation: at 73.3 µM (top of the series) unless noted
Summary of the method: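 Compounds dissolved in DMSO were pinned onto C3RL4 cells seeded the previous day, and plates were held 6 hr at 37 C. RARE-driven luciferase output was then read by luminescence.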

[14] = target: Nuclear receptor ROR-gamma (Homo sapiens) (UniProt P51449); assay: qHTS assay to identify small molecule antagonists of the retinoid-related orphan receptor gamma (ROR-gamma) signaling pathway (AID 1159521; also: nearly all actives have a fitted effect of over 50% in size; also: potency is read from the fitted curve at half-maximal effect)
Summary of the method: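 Inducible-expression reporter assay: doxycycline (1 uM final) switched on RORγ in CHO cells bearing a ROR response element-luciferase construct, with test compounds present from 2 h beforehand. Decreased luminescence after 16 h defined antagonist activity.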

[15] = qHTS assay to identify small molecule antagonists of the estrogen related receptor (ERR) signaling pathway - cell viability counter screen (AID 1224818);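 also: viability measured after 17.5 h of compound exposure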
Summary of the method: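 Cytotoxicity check run alongside the ERR antagonist screen: cells exposed to test compounds 17.5 h at 37 C, viability taken as CellTiter-Fluor fluorescence intensity.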

[16] = qHTS assay to identify small molecule antagonists of the estrogen related receptor (ERR) signaling pathway (AID 1224819)
Summary of the method: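 ERR reporter cells were plated at 2,000 cells/well and left 6 h at 37 C/5% CO2 before pin-tool transfer of compounds in DMSO. After 18 h at 37 C, One-Glo was added and luminescence was read 30 min later at room temperature.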

[17] = qHTS assay to identify small molecule agonists of the estrogen related receptor (ERR) signaling pathway (AID 1224820)
Summary of the method: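 Luminescence readout (One-Glo, 30 min RT) from NTP-supplied ERR cell line exposed to compounds for 18 h at 37 C. Cells seeded 2,000 per well and pre-incubated 6 h before pin-tool compound transfer.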

[18] = test system: estrogen-related receptor alpha (ERRalpha) with PGC-1alpha coactivator, human; assay: qHTS assay to identify small molecule antagonists of the estrogen related receptor signaling pathway with the pleiotropic PPARgamma coactivator (PGC) (AID 1224821; calls by dose curve)
Summary of the method: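 PGC/ERR reporter cells; 6 h pre-incubation 37 C/5% CO2; pin-tool compound in DMSO, 18 h 37 C; One-Glo added, 30 min RT; luminescence read. qHTS antagonist mode.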

[19] = qHTS assay to identify small molecule antagonists of the estrogen related receptor signaling pathway with the pleiotropic PPARgamma coactivator (PGC) cell viability counter screen (AID 1224822;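 also: viability read after 17.5 h compound exposure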)
Summary of the method: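 Viable cell signal (CellTiter-Fluor, 30 min, 37 C/5% CO2) was measured in PGC/ERR cells after a 17.5 h compound incubation.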

[20] = qHTS assay to identify small molecule agonists of the estrogen related receptor signaling pathway with the pleiotropic PPARgamma coactivator (PGC) (AID 1224823)
Summary of the method: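 Luminescence readout (One-Glo, 30 min RT) from PGC/ERR cell line treated 18 h at 37 C with pin-tool-delivered DMSO compound solutions; cells plated 6 h before dosing. Quantitative HTS format.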

Measured: Potency

Retinoic acid receptor RXR-alpha (Homo sapiens), sequence (P19793 whole entry, looked up): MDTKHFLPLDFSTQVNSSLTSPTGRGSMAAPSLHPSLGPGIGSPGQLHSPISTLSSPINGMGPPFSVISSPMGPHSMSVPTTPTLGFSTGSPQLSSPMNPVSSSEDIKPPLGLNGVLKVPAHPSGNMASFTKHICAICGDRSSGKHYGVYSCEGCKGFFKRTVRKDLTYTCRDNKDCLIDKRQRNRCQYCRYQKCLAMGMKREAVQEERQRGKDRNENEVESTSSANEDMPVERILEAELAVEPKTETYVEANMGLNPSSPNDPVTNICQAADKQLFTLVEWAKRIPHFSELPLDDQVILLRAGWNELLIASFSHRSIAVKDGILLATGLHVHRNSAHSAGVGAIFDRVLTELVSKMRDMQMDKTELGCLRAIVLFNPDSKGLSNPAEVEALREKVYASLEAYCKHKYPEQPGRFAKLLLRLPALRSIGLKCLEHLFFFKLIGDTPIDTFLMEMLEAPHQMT

CCOS(=O)(=O)OCC
inactive: [1] | [2] | [3] | [4] | [5] | [6] | [7] | [8] | [9] | [10] | [11]

CC(C)(O)C#N
not listed: [14] | [15] | [16] | [17] | [18] | [19] | [20]
inactive: all other assays above

CC(C)CON=O
not listed: [14] | [15] | [16] | [17] | [18] | [19] | [20]
inactive: all other assays above

CCOP(=S)(OCC)SCSC(C)(C)C
inactive: [1] | [2] | [3] | [4] | [5] | [6] | [7] | [8] | [9] | [10] | [11]

CCCCC(C#N)(Cn1cncn1)c1ccc(Cl)cc1 (stereo not given)
not listed: [9] | [14] | [15] | [16] | [17] | [18] | [19] | [20]
inactive: all other assays above

N#Cc1cccnc1
not listed: [12] | [13] | [15] | [16] | [17] | [18] | [19] | [20]
inactive: all other assays above

NC(=O)CN1CCCC1=O
not listed: [13] | [14]
inactive: all other assays above

CC(C)(O)C(=O)Nc1ccc([N+](=O)[O-])c(C(F)(F)F)c1
not listed: [9] | [14] | [15] | [16] | [17] | [18] | [19] | [20]
inactive: all other assays above

S=c1[nH]c2ccccc2[nH]1
not listed: [15] | [16] | [17] | [18] | [19] | [20]
inactive: all other assays above

[Cl-].[Cl-].[Cl-].[Fe+3]
inactive: [1] | [2] | [3] | [4] | [5] | [6] | [7] | [8] | [9] | [10] | [11]

Cc1ccc([N+](=O)[O-])cc1
not listed: [12] | [13] | [15] | [16] | [17] | [18] | [19] | [20]
inactive: all other assays above

CCNc1nc(Cl)nc(NC(C)(C)C#N)n1
inactive: [1] | [2] | [3] | [4] | [5] | [6] | [14] | [7] | [8] | [10] | [11]

CN(C)c1nc(=O)n(C2CCCCC2)c(=O)n1C
inactive: [1] | [2] | [3] | [4] | [5] | [6] | [7] | [8] | [9] | [10] | [11]

Cn1c(-c2ccccc2)cc(-c2ccccc2)[n+]1C
not listed: [15] | [16] | [17] | [18] | [19] | [20]
inactive: all other assays above

COP(=S)(OC)Oc1ccc(S(=O)(=O)N(C)C)cc1
not listed: [15] | [16] | [17] | [18] | [19] | [20]
inactive: all other assays above

CCCCCCCCCCCCCl
not listed: [14] | [15] | [16] | [17] | [18] | [19] | [20]
inactive: all other assays above

CCC1(c2ccc(N)cc2)CCC(=O)NC1=O (stereo not given)
not listed: [12] | [13] | [14]
inactive: all other assays above

ClCC(Cl)CCl
not listed: [15] | [16] | [17] | [18] | [19] | [20]
inactive: all other assays above

C[C@]12CCC(=O)C=C1CC[C@@H]1[C@@H]2CC[C@@]2(C)[C@H]1CC[C@]2(C)O
active: [14] 15.5 µM and 26.6 µM | [12] 43.6 µM
not listed: [9] | [16] | [17] | [18] | [20]
inactive: all other assays above

N#CC(c1ccccc1)c1ccccc1
not listed: [15] | [16] | [17] | [18] | [19] | [20]
inactive: all other assays above

N#Cc1nn(-c2c(Cl)cc(C(F)(F)F)cc2Cl)c(N)c1S(=O)C(F)(F)F (stereo not given)
24.7 µM (active) and inactive: [1]
inactive: [3] | [4] | [5] | [6] | [7] | [8] | [10] | [11] | [13]
active: [14] 7.74 µM and 16.8 µM

CCN(CC)C(=O)C(C)Oc1cccc2ccccc12 (stereo not given)
inactive: [1] | [2] | [3] | [4] | [5] | [6] | [7] | [8] | [10] | [11]

CNC(=O)Oc1cccc2c1OC(C)(C)C2
not listed: [14] | [15] | [16] | [17] | [18] | [19] | [20]
inactive: all other assays above

CC1(C)Cc2cccc(O)c2O1
not listed: [14] | [15] | [16] | [17] | [18] | [19] | [20]
inactive: all other assays above

CN(C)c1ccccc1
not listed: [14] | [15] | [16] | [17] | [18] | [19] | [20]
inactive: all other assays above

ClC(Cl)=C(Cl)C(Cl)=C(Cl)Cl
not listed: [14] | [15] | [16] | [17] | [18] | [19] | [20]
inactive: all other assays above

OCCOCCO
not listed: [9] | [15] | [16] | [17] | [18] | [19] | [20]
inactive: all other assays above

CC(O)CN(CC(C)O)CC(C)O (stereo not given)
not listed: [14] | [15] | [16] | [17] | [18] | [19] | [20]
inactive: all other assays above

ClCc1ccccn1
inactive: [1] | [2] | [3] | [4] | [5] | [6] | [7] | [8] | [9] | [10] | [11]

NN=C(N)N
not listed: [12] | [13] | [14] | [16] | [17] | [18] | [20]
inactive: all other assays above

CCC(=O)Nc1ccc(Cl)c(Cl)c1
not listed: [14] | [15] | [16] | [17] | [18] | [19] | [20]
inactive: all other assays above

N#CCCCCC#N
not listed: [12] | [13] | [15] | [16] | [17] | [18] | [19] | [20]
inactive: all other assays above
